According to ChEMBL document CHEMBL1961873, “Compounds: GSK PKIS; Assays: Nanosyn kinase panel” (2012):
Several values for one entry are separate records, joined by “and”; a condition that tells them apart may be missing. Equal values may be shown once.

Assays:
[1] = target: Ribosomal protein S6 kinase alpha-6 (Homo sapiens) (UniProt Q9UK32); details: at 1 µM;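 further: each value is a mean inhibition of RSK4 from a GSK PKIS panel screen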
[2] = target: T1, Serine/threonine-protein kinase Sgk1 (Homo sapiens) (UniProt O00141); details: at 0.1 µM
T1 sequence (whole entry): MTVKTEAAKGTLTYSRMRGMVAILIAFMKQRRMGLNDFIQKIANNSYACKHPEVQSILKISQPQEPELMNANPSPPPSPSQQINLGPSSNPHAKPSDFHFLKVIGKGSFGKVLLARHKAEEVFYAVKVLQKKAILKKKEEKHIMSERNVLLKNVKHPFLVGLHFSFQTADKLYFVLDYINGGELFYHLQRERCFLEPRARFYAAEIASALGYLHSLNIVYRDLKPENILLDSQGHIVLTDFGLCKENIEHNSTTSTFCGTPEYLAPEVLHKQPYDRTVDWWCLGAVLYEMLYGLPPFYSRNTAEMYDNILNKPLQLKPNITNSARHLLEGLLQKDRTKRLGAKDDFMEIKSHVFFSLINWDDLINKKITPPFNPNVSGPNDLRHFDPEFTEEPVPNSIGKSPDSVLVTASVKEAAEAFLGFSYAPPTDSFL

[3] = target: T1, Serine/threonine-protein kinase Sgk1 (Homo sapiens); details: at 1 µM
[4] = target: T2, Serine/threonine-protein kinase Sgk2 (Homo sapiens) (UniProt Q9HBY8); details: at 0.1 µM
T2 sequence (whole entry): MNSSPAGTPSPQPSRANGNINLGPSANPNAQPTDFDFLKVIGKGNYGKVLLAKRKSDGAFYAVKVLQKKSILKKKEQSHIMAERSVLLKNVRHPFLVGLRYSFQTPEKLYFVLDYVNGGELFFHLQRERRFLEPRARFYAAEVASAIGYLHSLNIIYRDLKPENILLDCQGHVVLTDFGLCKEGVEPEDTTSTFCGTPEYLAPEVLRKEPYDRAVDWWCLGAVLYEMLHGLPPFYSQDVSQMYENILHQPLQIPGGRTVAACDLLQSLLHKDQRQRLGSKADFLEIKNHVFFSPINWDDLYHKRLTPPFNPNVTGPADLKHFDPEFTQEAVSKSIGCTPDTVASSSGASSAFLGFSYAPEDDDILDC

[5] = target: T2, Serine/threonine-protein kinase Sgk2 (Homo sapiens); details: at 1 µM
[6] = target: T3, Serine/threonine-protein kinase Sgk3 (Homo sapiens) (UniProt Q96BR1); details: at 0.1 µM
T3 sequence (whole entry): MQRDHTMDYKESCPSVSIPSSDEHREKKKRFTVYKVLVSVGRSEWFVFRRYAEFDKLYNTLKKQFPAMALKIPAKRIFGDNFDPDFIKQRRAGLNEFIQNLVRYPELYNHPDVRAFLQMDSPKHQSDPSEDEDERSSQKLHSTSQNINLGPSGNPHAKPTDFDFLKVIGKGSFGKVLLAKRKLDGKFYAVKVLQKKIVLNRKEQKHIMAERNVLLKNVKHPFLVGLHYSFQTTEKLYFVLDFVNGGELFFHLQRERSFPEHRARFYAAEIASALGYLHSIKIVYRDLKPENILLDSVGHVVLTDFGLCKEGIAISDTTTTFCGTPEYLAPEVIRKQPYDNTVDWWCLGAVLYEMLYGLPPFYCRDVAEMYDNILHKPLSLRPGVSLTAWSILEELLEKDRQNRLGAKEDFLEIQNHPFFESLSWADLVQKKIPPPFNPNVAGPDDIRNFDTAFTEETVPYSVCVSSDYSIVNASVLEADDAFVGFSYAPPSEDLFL

[7] = target: T3, Serine/threonine-protein kinase Sgk3 (Homo sapiens); details: at 1 µM
[8] = target: 5'-AMP-activated protein kinase catalytic subunit alpha-1 (Homo sapiens) (UniProt Q13131); details: at 0.1 µM
5'-AMP-activated protein kinase catalytic subunit alpha-1 (Homo sapiens), sequence (Q13131 whole entry, looked up): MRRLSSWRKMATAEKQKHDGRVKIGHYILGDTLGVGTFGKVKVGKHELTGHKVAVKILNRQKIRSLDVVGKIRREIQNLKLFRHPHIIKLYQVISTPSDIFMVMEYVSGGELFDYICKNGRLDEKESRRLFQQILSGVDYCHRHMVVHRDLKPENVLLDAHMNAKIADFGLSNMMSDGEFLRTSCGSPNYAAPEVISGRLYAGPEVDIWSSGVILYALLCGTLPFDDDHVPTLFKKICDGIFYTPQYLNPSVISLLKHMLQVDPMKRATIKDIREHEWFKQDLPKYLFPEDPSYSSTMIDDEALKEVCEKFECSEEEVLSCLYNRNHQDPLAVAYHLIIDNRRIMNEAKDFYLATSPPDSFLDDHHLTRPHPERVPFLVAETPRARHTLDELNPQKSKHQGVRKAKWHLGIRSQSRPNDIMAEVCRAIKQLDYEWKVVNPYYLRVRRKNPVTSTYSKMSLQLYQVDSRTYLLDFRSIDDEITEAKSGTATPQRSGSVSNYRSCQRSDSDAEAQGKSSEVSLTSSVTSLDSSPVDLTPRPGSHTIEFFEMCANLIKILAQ

[9] = target: 5'-AMP-activated protein kinase catalytic subunit alpha-1 (Homo sapiens) (UniProt Q13131); details: at 1 µM
[10] = target: 5'-AMP-activated protein kinase catalytic subunit alpha-2 (Homo sapiens) (UniProt P54646); details: at 0.1 µM
5'-AMP-activated protein kinase catalytic subunit alpha-2 (Homo sapiens), sequence (P54646 whole entry, looked up): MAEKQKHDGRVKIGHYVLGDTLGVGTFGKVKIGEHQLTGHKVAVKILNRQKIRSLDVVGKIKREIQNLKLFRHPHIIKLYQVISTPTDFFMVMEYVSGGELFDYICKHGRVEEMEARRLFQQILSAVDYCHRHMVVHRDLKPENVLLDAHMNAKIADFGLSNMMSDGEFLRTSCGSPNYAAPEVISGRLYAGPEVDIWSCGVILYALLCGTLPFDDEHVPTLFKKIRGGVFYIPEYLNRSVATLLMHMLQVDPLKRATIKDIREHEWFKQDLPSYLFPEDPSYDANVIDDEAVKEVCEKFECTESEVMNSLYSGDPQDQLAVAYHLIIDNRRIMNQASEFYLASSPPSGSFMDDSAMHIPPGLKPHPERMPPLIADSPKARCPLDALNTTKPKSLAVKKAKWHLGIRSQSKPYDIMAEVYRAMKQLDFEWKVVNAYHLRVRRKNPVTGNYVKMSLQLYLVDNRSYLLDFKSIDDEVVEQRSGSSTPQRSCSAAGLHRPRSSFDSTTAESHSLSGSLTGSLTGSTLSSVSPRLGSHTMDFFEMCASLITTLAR

[11] = target: 5'-AMP-activated protein kinase catalytic subunit alpha-2 (Homo sapiens) (UniProt P54646); details: at 1 µM
[12] = target: T4, NUAK family SNF1-like kinase 1 (Homo sapiens) (UniProt O60285); details: at 0.1 µM
T4 sequence (whole entry): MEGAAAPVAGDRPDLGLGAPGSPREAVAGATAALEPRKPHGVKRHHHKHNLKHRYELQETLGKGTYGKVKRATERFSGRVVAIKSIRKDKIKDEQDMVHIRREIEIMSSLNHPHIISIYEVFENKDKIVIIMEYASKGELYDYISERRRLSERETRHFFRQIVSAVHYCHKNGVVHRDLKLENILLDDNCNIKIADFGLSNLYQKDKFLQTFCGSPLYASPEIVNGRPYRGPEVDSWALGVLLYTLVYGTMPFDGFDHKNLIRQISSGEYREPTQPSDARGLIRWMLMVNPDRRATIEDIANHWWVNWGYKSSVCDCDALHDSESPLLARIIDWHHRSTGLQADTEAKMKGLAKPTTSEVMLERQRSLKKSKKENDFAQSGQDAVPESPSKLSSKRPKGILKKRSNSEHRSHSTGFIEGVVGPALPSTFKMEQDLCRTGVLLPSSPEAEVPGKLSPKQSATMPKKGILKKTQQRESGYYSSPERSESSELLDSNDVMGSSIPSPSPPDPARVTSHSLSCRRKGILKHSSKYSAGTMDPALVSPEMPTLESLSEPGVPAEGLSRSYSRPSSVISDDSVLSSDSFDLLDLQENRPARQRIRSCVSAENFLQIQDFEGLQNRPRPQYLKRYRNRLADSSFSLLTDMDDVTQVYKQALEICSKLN

[13] = target: T4, NUAK family SNF1-like kinase 1 (Homo sapiens); details: at 1 µM
[14] = target: T5, Serine/threonine-protein kinase BRSK1 (Homo sapiens) (UniProt Q8TDC3); details: at 0.1 µM
T5 sequence (whole entry): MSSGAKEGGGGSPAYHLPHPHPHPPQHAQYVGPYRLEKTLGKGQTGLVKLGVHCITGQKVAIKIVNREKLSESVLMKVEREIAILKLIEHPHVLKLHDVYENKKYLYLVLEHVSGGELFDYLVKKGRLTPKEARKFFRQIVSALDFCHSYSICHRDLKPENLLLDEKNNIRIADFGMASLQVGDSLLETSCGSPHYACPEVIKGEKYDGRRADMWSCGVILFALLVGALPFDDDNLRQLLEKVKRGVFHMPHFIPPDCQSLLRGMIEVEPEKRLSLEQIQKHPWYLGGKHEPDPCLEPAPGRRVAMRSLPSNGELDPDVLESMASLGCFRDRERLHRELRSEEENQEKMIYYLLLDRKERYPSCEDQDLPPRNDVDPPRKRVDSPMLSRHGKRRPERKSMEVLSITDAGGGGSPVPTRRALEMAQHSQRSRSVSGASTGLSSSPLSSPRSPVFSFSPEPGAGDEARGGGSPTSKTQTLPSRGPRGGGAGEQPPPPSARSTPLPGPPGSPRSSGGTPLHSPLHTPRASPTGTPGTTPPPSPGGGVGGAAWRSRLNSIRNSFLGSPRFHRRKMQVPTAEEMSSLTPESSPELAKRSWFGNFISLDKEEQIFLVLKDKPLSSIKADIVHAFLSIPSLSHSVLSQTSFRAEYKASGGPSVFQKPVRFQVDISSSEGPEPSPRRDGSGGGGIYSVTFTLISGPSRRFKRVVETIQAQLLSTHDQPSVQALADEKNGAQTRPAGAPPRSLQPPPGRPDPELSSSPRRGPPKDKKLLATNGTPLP

[15] = target: T5, Serine/threonine-protein kinase BRSK1 (Homo sapiens); details: at 1 µM
[16] = target: T6, Serine/threonine-protein kinase BRSK2 (Homo sapiens) (UniProt Q8IWQ3); details: at 0.1 µM
T6 sequence (whole entry): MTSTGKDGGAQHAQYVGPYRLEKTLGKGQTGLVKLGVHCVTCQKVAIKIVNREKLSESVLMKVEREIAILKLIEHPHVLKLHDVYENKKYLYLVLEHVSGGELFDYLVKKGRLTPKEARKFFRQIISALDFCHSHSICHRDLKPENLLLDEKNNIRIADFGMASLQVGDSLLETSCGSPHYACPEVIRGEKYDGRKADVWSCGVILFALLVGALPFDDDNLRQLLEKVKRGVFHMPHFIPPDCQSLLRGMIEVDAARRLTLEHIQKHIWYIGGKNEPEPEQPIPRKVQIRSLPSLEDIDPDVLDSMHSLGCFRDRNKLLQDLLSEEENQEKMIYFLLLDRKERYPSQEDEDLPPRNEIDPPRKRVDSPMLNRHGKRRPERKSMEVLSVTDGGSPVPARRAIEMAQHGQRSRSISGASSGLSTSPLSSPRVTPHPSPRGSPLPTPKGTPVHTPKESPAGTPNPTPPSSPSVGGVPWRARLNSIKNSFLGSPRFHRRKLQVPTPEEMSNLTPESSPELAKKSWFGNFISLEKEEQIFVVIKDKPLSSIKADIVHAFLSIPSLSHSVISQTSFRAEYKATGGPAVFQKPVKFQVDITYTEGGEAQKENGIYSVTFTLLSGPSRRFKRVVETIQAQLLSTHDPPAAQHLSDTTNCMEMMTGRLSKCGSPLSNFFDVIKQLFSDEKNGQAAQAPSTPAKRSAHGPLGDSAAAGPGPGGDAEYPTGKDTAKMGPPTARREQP

[17] = target: T6, Serine/threonine-protein kinase BRSK2 (Homo sapiens); details: at 1 µM
[18] = target: Calcium/calmodulin-dependent protein kinase type 1D (Homo sapiens) (UniProt Q8IU85); details: at 0.1 µM
Calcium/calmodulin-dependent protein kinase type 1D (Homo sapiens), sequence (Q8IU85 whole entry, looked up): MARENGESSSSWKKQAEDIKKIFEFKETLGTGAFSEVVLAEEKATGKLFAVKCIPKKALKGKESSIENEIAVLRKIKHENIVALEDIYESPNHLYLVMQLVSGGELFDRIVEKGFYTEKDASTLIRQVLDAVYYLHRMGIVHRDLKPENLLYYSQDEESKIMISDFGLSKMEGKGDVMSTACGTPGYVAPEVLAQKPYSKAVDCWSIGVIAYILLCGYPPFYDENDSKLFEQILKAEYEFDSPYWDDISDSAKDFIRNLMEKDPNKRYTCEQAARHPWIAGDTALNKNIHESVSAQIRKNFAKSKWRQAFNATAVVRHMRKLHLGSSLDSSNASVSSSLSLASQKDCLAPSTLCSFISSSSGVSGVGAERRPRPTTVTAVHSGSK

[19] = target: Calcium/calmodulin-dependent protein kinase type 1D (Homo sapiens) (UniProt Q8IU85); details: at 1 µM
[20] = target: Calcium/calmodulin-dependent protein kinase type II subunit alpha (Homo sapiens) (UniProt Q9UQM7); details: at 0.1 µM;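 further: reported values are averages (mean inhibition of CAMK2A)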
Calcium/calmodulin-dependent protein kinase type II subunit alpha (Homo sapiens), sequence (Q9UQM7 whole entry): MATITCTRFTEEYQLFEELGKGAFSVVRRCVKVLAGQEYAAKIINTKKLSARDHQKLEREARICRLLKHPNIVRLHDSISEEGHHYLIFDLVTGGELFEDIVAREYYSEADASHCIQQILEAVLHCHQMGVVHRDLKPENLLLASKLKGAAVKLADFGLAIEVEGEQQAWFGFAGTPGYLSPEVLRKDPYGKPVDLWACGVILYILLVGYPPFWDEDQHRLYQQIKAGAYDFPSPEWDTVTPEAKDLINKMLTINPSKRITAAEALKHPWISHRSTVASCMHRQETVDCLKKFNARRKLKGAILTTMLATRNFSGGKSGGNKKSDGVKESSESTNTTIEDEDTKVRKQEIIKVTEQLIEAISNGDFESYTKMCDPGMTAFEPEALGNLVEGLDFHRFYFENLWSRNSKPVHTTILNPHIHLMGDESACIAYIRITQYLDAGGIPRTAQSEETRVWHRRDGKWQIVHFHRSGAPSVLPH

Ribosomal protein S6 kinase alpha-6 (Homo sapiens), sequence (Q9UK32 whole entry): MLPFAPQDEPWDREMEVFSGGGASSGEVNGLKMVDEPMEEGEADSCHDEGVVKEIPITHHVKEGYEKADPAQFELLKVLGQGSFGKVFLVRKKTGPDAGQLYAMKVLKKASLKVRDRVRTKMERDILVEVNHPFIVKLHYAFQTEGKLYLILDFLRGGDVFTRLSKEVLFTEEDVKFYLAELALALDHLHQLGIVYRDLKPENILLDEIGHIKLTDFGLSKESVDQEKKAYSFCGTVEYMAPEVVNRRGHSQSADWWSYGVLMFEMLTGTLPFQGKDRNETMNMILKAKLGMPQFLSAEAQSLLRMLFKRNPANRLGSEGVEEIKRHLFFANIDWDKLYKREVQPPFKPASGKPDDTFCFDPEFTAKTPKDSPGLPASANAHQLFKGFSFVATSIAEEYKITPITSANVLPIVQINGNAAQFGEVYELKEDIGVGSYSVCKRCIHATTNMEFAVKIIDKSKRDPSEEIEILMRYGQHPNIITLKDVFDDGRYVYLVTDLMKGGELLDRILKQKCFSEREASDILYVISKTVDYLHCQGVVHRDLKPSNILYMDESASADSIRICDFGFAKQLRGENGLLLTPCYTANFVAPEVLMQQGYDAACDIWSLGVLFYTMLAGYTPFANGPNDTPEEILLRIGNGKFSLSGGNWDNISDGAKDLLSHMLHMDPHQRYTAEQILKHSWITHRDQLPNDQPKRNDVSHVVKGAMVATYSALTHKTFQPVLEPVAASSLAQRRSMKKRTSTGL

Row | SMILES | inhibition [1] | inhibition [2] | inhibition [3] | inhibition [4] | inhibition [5] | inhibition [6] | inhibition [7] | inhibition [8] | inhibition [9] | inhibition [10] | inhibition [11] | inhibition [12] | inhibition [13] | inhibition [14] | inhibition [15] | inhibition [16] | inhibition [17] | inhibition [18] | inhibition [19] | inhibition [20]
1 | Fc1ccc(Nc2nccc(-c3c(-c4ccc(C(F)(F)F)cc4)nn4ncccc34)n2)cc1F | 0.66% | 2.17% | 2.25% | 0.8% | -0.85% | 2.84% | 1.5% | 1.79% | 0.39% | 1.16% | 3.75% | 2.79% | 1.57% | 2.38% | 1.19% | 1.46% | 0.71% | -0.76% | 1.66% | 3.04%
2 | O=C(Nc1n[nH]c2nnc(-c3cccnc3)cc12)C1CC1 | 0.26% | 0.71% | -0.17% | -0.62% | 3.04% | -2.68% | -0.26% | -0.35% | 0.39% | 0.65% | 0.41% | 1.34% | 0.53% | -0.56% | -3.34% | 0.35% | 1.6% | 0.85% | 0.89% | -1.44%
3 | COc1cc(N2CCN(C(C)C)CC2)ccc1Nc1nc(Nc2cccc(F)c2C(=O)O)c2cc[nH]c2n1 | 13% | 0.41% | 5.92% | 0.2% | 3.35% | 3.6% | 4.41% | 3.98% | 5.67% | 0.48% | 2.95% | 5.3% | 5.91% | -0.39% | 0.33% | 1.72% | 3.39% | -0.23% | 4.47% | 3.99%
4 | Nc1nccc(-c2c(-c3ccc(F)cc3)ncn2C2CCNCC2)n1 | 4.21% and 1.38% | 0.06% and 1.23% | 2.06% and 1.69% | -3% and 1.37% | 0.49% and 1.29% | -1.13% and 1.78% | -2.95% and -0.32% | -1.82% and 0.38% | 0.26% and 0.1% | -1.29% and 1.97% | -2.2% and 1.34% | 3.5% and 3.71% | 8.02% and 2.99% | 1.03% and 0.08% | 5.8% and 0.48% | 1.95% and 0.03% | 7.44% and 0.24% | -0.73% and -0.33% | 0.76% and -0.11% | -5.11% and -1.58%
5 | CS(=O)(=O)CCNCc1ccc(-c2ccc3ncnc(Nc4ccc(OCc5ccccc5)cc4)c3c2)o1 | 1.11% | 5.01% | 2.28% | 2.02% | 1.93% | 3.54% | 1.87% | 2.94% | 3.44% | 2.07% | 4.61% | -0.27% | 1.06% | 1.11% | 1.23% | 2.82% | 4.33% | 0.33% | 1.27% | 2.27%
6 | CCn1c(-c2nonc2N)nc2cncc(C(=O)NCCNC)c21 | 37.3% | 3.75% | 18.1% | 2.29% | 17.7% | 21.3% | 66.2% | 3.01% | 8.23% | 2.58% | 4.46% | -0.78% | 2.03% | 0.66% | 6.23% | 2.51% | 9.29% | -0.23% | 0.83% | 2.44%
7 | COc1cc(N2CCN(C(C)C)CC2)ccc1Nc1nc(Nc2cccc3ncccc23)c2cc[nH]c2n1 | 2.88% | 1.18% | -0.91% | -3.32% | -0.85% | 0.42% | 0.55% | 0.27% | 0.86% | 0.57% | 0.77% | 13.2% | 47.5% | -0.07% | 0.86% | -0.35% | -0.59% | 1.82% | 17.8% | -2.58%
